Screens as filed in PubChem.
Sampled rows, rich in hits. Any-hit rate of the full collection: about 7.9%.
HCV inhibitor = qHTS Assay for Inhibitors of Hepatitis C Virus (HCV) | Huh7.5.1 HCVcc-Cre infection, luciferase reporter, 44 h | Potency, µM (doses to about 41.8 µM), most hits filed as inhibitors | hit rate 3.4% among 340,000 | AID 651820, 2012; active means well fitted inhibition curve with a large enough effect; inconclusive means small, poorly fitted or top-dose-only effect, or another doubt; inactive means no such curve, though single readings can be large or run the other way
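Whole-lifecycle infectious HCVcc-Cre system; cells 1,000/well, compound then virus (~0.5 moi) added 4 h after plating, 44 h culture. Luciferase read 15 sec following 15 min substrate incubation, room temp.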
FMDV inh = High Throughput Screening for Foot and Mouth Disease Virus Antivirals. FMDV antiviral cell-based qHTS. Potency, µM (highest dose often 57.9 µM), hits mostly inhibitors. hit rate 1.2% among 410,000. AID 1159524, 2015; calls by dose curve; tested in HEK293T cells; further: read-out not given here; nearly all actives have a fitted effect of over 45% in size
Marburg entry inh = qHTS for inhibitors of binding or entry into cells for Marburg Virus; Potency, µM (titrated, usually from 37.8 µM), most hits filed as inhibitors; Marburg virus pseudotyped entry inhibition, cell reporter; AID 540276, 2011; hit rate 1.8% among 300,000; calls by dose curve; tested in HEK293 cells
Lassa entry inh = qHTS for Inhibitors of binding or entry into cells for Lassa Virus | Lassa virus pseudotype entry inhibition, cell reporter | Potency, µM (top dose mostly 37.9 µM), actives largely listed as inhibitors | hit rate 1.2% among 300,000; calls by dose curve; tested in HEK293 cells; further: nearly all actives have a fitted effect of over 50% in size
HCMV antiviral = qHTS Assay for inhibitors of the human cytomegalovirus (HCMV); HFF cells, HCMV-luciferase reporter, 72 h; stronger effect = lower value; activity change, negative = inhibition, % at 57.5 µM; hit rate 4.5% among 410,000; AID 1259415, 2018; in the data active means activity change below about -60%; inconclusive means no clear call, values can overlap the other calls; inactive means above about -39%
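Cell-based, HFFs, 1000 cells/well, 16 h 37C; cpds in DMSO + HCMV-luc, MOI 1 PFU/cell; 72 h 37C; OneGlo luminescence after 5 min RT; norm. to buffer vs Salinomycin 10uM.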
Numbers stand for hits; - = inactive; ? = inconclusive; . = no result shown.

SMILES | HCV inhibitor | FMDV inh | Marburg entry inh | Lassa entry inh | HCMV antiviral
O=C(Nc1ccc(F)cc1)c1cc2cc3ccc(Cl)cc3nc2o1 | . | - | - | - | -
O=C(CSC1=NCCN1)Nc1ccccc1[N+](=O)[O-] | - | ? | - | - | -
O=C(CCCN1C(=O)/C(=C/c2cccs2)SC1=S)Nc1ccccn1 | - | - | - | - | -98
Brc1ccsc1/C=N/Nc1ccccc1 | - | - | - | - | -
O=C(CCCN1C(=O)/C(=C/c2ccccc2Cl)SC1=S)Nc1ccccn1 | ? | ? | ? | ? | -97
CCCCCn1c(=O)c(C(=O)Nc2ccccc2S(N)(=O)=O)c(O)c2ccccc21 | ? | - | ? | ? | -101
O=C1/C(=C/c2ccccc2Cl)SC(=S)N1CCCC(=O)N(CCO)c1ccccc1 | 13µM | ? | . | . | -91
CCn1ccnc1CN(C)Cc1cn(-c2ccccc2)nc1-c1ccc(OC)cc1F | ? | - | 10µM | ? | ?
COc1ccc(-c2cnc3c(NC=O)cc(-c4cc(OC)c(OC)c(OC)c4)cn23)cc1OC | . | - | . | . | -
CC1=NN(c2ccccc2)C(=O)C1=Cc1ccccc1 | . | - | . | . | -
O=[N+]([O-])c1ccc(O)c(/C=N/Nc2nc3ccccc3[nH]2)c1 | 11µM | - | 2.8µM | 3.5µM | -99
CC(C)CCn1c(=O)c(C(=O)NCc2ccco2)c(O)c2ccccc21 | ? | - | - | - | -
CCCCCCCC[n+]1c(C)n(-c2ccccc2)c2ccc(NC(C)=O)cc21 | 14µM | ? | ? | 7.1µM | -77
O=C(CSC1=NCCN1)Nc1cccc([N+](=O)[O-])c1 | - | 18µM | ? | - | -
COc1cccc(-c2cc(C(=O)NCC3CCCO3)c3cc(Br)cc(C)c3n2)c1 (stereo not drawn) | ? | - | . | . | -60
CCOc1ccc(S(=O)(=O)N2CCCCC2)cc1NC(=O)CN1C(=O)NC(C)(c2ccc(C)cc2)C1=O (stereo not drawn) | 10µM | - | ? | ? | .
Cc1ccccc1NC(=O)CN1CCN(C(=O)c2ccco2)CC1 | - | - | . | . | -
O=C(c1csc2c1CCCC2)n1cccn1 | - | - | - | - | ?
COC(=O)c1c(NC(=O)COC(=O)Cn2cnc3ccccc32)sc2c1CCCC2 | ? | - | ? | - | -
Cc1ccccc1-c1cc2nc(NCc3ccc4occc4c3)n(C)c(=O)c2s1 | . | - | . | . | -
COc1ccc(F)cc1S(=O)(=O)NCC(c1ccco1)S(=O)(=O)c1ccc(F)cc1 (stereo not drawn) | . | - | . | - | -
CCOC(=O)c1c(NC(=O)CN2CCN(C(=O)c3ccco3)CC2)sc(C)c1C | . | - | ? | 11µM | -
CC1(c2cc(F)ccc2F)NC(=O)N(CC(=O)Nc2cccc(S(=O)(=O)N3CCCC3)c2)C1=O (stereo not drawn) | - | - | . | . | -
Cc1ccc2c(c1)-c1nc3ccccc3cc1C2=NC1CCCCC1 | ? | ? | ? | ? | -
CCc1c(C)sc(NC(=O)CN2CCN(C(=O)c3ccco3)CC2)c1C(=O)OC | 11µM | ? | ? | 3.5µM | -
SMILES | HCV inhibitor | FMDV inh | Marburg entry inh | Lassa entry inh | HCMV antiviral
CC1(c2ccccc2)NC(=O)N(CC(=O)Nc2ccc(Cl)c(S(=O)(=O)N3CCCCC3)c2)C1=O (stereo not drawn) | ? | - | ? | ? | -
CCOC(=O)c1ccc(NC(=O)CN2CCN(C(=O)c3ccco3)CC2)cc1 | - | - | ? | - | -
CCCCCn1c(=O)c(C(=O)Nc2cc(C)ccn2)c(O)c2ccccc21 | ? | - | - | ? | -
Cc1cnc(CNc2ncncc2-c2ccccc2C)cn1 | . | - | . | . | .
CC(=O)/C(N=Nc1cc2c(c([N+](=O)[O-])c1C)C(C)(C)CC2(C)C)=C(\C)O | ? | 25µM | - | - | -
COc1ccc(C2NC(=O)C(C#N)=C(S)N2c2ccc(C)cc2)cc1OC (stereo not drawn) | - | - | . | . | -65
Cc1ccc2c(c1)Cc1nc3ccccc3nc1-2 | - | - | 6.3µM | ? | -
CC1=NN(c2cccc(C(=O)O)c2)C(=O)/C1=C\C=C/c1ccccc1 | ? | 10µM | ? | ? | -
CC(C)Cn1c(=O)c(C(=O)Nc2cnccn2)c(O)c2ccccc21 | - | - | - | - | -
CN1CCN(c2ccc(-c3cc(NC=O)c4ncc(-c5ccc(F)c(Cl)c5)n4c3)cc2)CC1 | . | - | . | . | -92
O=C1C=C(C2OC(CO)C(O)C2O)C(=O)N1 (stereo not drawn) | - | 40µM | . | . | -
CCCC(=O)Nc1nnc([C@H]2C[C@H](O)[C@@H](CO)O2)s1 | . | - | . | . | -96
Cc1ccc2c(=O)c(C(=O)c3ccccc3)cn(CC(=O)Nc3ccccc3C)c2n1 | . | - | . | ? | -
CCn1ccnc1CN(C)Cc1cn(C)nc1-c1ccccc1F | - | - | - | - | ?
Cc1sc2nc(C3CC3)nc(N3CCN(C(=O)c4ccc(Cl)cc4)CC3)c2c1C | ? | ? | ? | ? | -
CC(C)Cc1nc2cc(NS(=O)(=O)N(C)C)cc(C(=O)N3CCOCC3)c2n1C | . | - | . | . | .
COc1ccc(OCCCC(=O)Nc2cccc([N+](=O)[O-])c2C)cc1 | - | - | - | - | ?
CCOC(=O)C1CCCCN1Cc1nc(N2CCN(C(C)=O)CC2)c2ccccc2n1 (stereo not drawn) | . | - | . | . | .
O=C(Cn1c(=O)n(-c2ccccc2)c(=O)c2c3c(sc21)CCCC3)Nc1ccc(F)cc1F | . | - | ? | - | -
CCN(CC)c1ccc(C(=O)NNC(=O)CNC(=O)c2ccco2)cc1 | - | - | - | - | -
Cc1ccc(C2(C)NC(=O)N(CC(=O)Nc3ccc(Cl)c(S(=O)(=O)N4CCCCC4)c3)C2=O)cc1 (stereo not drawn) | ? | - | 11µM | - | -
COc1cc(C2NC(=O)C(C#N)=C(S)N2c2ccc(C)cc2)ccc1OC(C)C (stereo not drawn) | - | - | - | - | -
O=[N+]([O-])c1ccc(O)c(/C=N/Nc2ncnc3c2cnn3-c2ccccc2)c1 | 2.8µM | - | . | . | -99
O=[N+]([O-])c1ccc(NN=Cc2ccc(O)cc2O)nc1 | ? | - | ? | ? | -98
CCn1cnc2sc(C(=O)Oc3cccc(C)c3)c(C)c2c1=O | 1.4µM | - | ? | - | -
Cc1ccc(COC(=O)c2nn(C)c(=O)c3ccccc23)cc1 | 10µM | ? | - | ? | -92
CN(C(=O)c1cc2c(s1)-c1ccc(Cl)cc1SC2)c1cccc(C(F)(F)F)c1 | . | - | - | - | -
CCCCCn1c(=O)c(C(=O)Nc2cnccn2)c(O)c2ccccc21 | 8.9µM | - | ? | ? | ?
COc1cccc(Nc2ncc3nc(-c4cccs4)c(=O)n(C[C@H]4CCCO4)c3n2)c1 | . | - | . | . | .
